Reference: PubChem BioAssay (EPA / NIEHS)
Activity calls are given as the source filed them. Rule for the calls: active = hit-call score of the fitted dose curve at least 0.9, where 1 is the maximum; inactive = score below 0.9.

Test: ATG_TA_CIS: Attagene CIS-FACTORIAL HepG2 Assay for human TA Basal Promoter (AID 2282964)
Conditions: HepG2 Attagene CIS-factorial TA basal promoter reporter; actives raise or lower the signal
In short: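 Transfected HepG2, 24 h compound exposure; RNA → RT-PCR → FAM primer extension → HpaI cut → CE fluorescence. Gain/loss-of-signal fitted against DMSO negative control. Background-control readout.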

outcome, inactive:
NCCCN1CCOCC1
CCCCCCCCCCCCCC(=O)O
CCCC(=O)C(C)=O
COC(=O)c1ccc(C)cc1
CNC(=O)Oc1ccc2c(c1)[C@]1(C)CCN(C)[C@@H]1N2C
BrC1CCC(Br)C(Br)CCC(Br)C(Br)CCC1Br (stereo not given)
CC1CCC(C(C)(C)O)CC1 (stereo not given)
CC1CCC2CC1C2(C)C (stereo not given)
CCCC(=O)c1cc(O)c(O)cc1O
COC(=O)C1=C(C)NC(C)=C(C(=O)OCCN(C)Cc2ccccc2)C1c1cccc([N+](=O)[O-])c1 (stereo not given)
C[Si](O[Si](C)(C)C)O[Si](C)(C)C
C=CCOC(=O)CCC1CCCCC1
O=Cc1ccc(F)cc1
O=C(O)CCCCCCCCCCC(=O)O
CC(CCO)CCc1ccccc1 (stereo not given)
CC1=CCC2C(C1)C2(C)C (stereo not given)
COC(C(=O)O)c1ccccc1 (stereo not given)
OCc1cccnc1
Clc1cccc(Cl)n1
COc1ccc(OC)c(OC)c1
CC(C)=CCCC(C)CC=O (stereo not given)
Nc1ccc(F)c([N+](=O)[O-])c1
Cc1cccc(C)c1C
COc1c(Cl)c(Cl)c(Cl)c(Cl)c1Cl
Cc1c(N(C)C)c(=O)n(-c2ccccc2)n1C
CC(C)=CCC[C@H](C)CC=O
O=C1c2ccccc2C(=O)N1SC1CCCCC1
CCCCC/C=C/C=C/C=O
CCCCNC(=O)NS(=O)(=O)c1ccc(C)cc1
CC(=O)C(C)=O
